Measured values from PubChem BioAssay (NCATS).
Records with an inconclusive call do not appear. Where a call stands in place of a potency, no number is given. A number with no mark means an inactive call. The source made the active and inactive calls. Calls follow the shape of the dose curve; as a rule, active = well fitted inhibition curve with a large enough effect; inconclusive = small, poorly fitted or top-dose-only effect; inactive = flat fitted curve, though single readings scatter.
Potency is read from the fitted curve at half-maximal effect.

Assay: P-glycoprotein substrates identified in KB-8-5-11 adenocarcinoma cell line, qHTS therapeutic library screen (AID 1346987); also: nearly all actives have a fitted effect of over 65% in size
Details: KB-8-5-11 (P-gp overexpressing) viability, CellTiter-Glo, 72 h; series mostly up to 44.5 µM
In short: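 Steps: plate 500 KB-8-5-11 cells/well in DMEM + 10% FCS (colchicine removed); pin compounds in dose-response; incubate 72 h, 37 degree C, 5% CO2; add CellTiter-Glo, 5 min; read luminescence.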
In the case of `CC(C)c1c2cc(-c3ccnc(NC4CCC(NC5CCOCC5)CC4)n3)ccc2nn1C` (centres undefined), the Potency is reported as 1.84 µM (active).
With `COc1cccc(C(=O)N2CCN(C(=O)COc3cccc(C)c3)CC2)c1OC` the Potency was 23.1 µM (active).
In the case of `CC(=O)OC1C(=O)C2(C)C(O)CC3OCC3(OC(C)=O)C2C(OC(=O)c2ccccc2)C2(O)CC(OC(=O)C(O)C(NC(=O)c3ccccc3)c3ccccc3)C(C)=C1C2(C)C` (centres undefined), the Potency is reported as 1.3 µM (active).
In the case of `COc1cc(O)c2c(c1)C1=CC(O)C(O)CC1(C)OC2=O` (centres undefined), the Potency is reported as “inactive”.
For `CN1CCN(Cc2ccc(-c3cnc4[nH]cc(-c5ccc6[nH]ccc6c5)c4c3)cc2)CC1`, the Potency was 7.31 µM (active).
In the case of `CC(=O)CC1CCC(C(C)C(=O)OCC(O)CO)O1` (centres undefined), the Potency is reported as “inactive”.
With `C=CCC1=C[C@]2(OC)[C@H](C)[C@@H](c3ccc(O)c(OC)c3)O[C@]2(OC)CC1=O` the Potency was “inactive”.
With `O=S(=O)(c1ccccc1)c1cnc2c(N3CCNCC3)cccc2c1` the Potency was “inactive”.
For `CCCCc1ccc(C(=O)Nc2cc(-c3ccc(Cl)cc3)nn2-c2ccc(Cl)cc2)cc1`, the Potency was “inactive”.
For `CC(=O)OC1CC2(C)C3=CCC4(C)C5C(O)C(O)C(C(C)C)C5(C)CCC4(C)C3CCC2C(C)(C)C1OC1OC(CO)C(O)C(O)C1O` (centres undefined), the Potency was “inactive”.
Compound `C[C@@H]1O[C@@H](O[C@@H]2[C@@H](O)[C@H](O[C@H]3[C@H](O[C@H]4CC[C@@]5(C)C(CC[C@]6(C)C5CC=C5[C@@H]7CC(C)(C)CC[C@]7(C(=O)O[C@@H]7O[C@H](CO)[C@@H](O)[C@H](O)[C@H]7O[C@@H]7O[C@@H](C)[C@H](O[C@@H]8O[C@@H](C)[C@H](O)[C@@H](O)[C@H]8O)[C@@H](O)[C@H]7O)CC[C@]56C)[C@@]4(C)CO)O[C@H](C(=O)O)[C@@H](O)[C@@H]3O)O[C@H](CO)[C@H]2O)[C@H](O)[C@H](O)[C@H]1O` (some centres undefined) has an activity change, negative = cytotoxicity of 9.26% [at 9.29 µM].
In the case of `CCCN1CCN(c2ccc(C(=O)NC3(C(=O)NCC#N)CCCCC3)cc2)CC1`, the Potency is reported as “inactive”.
For `COC(=O)C1(C)CCC2(C(=O)O)CCC3(C)C(=CCC4C5(C)CC(O)C(OC6OCC(O)C(O)C6O)C(C)(CO)C5CCC43C)C2C1` (centres undefined), the Potency was “inactive”.
In the case of `C[C@@H]1CCC/C=C/[C@H]2CC(=O)C[C@@H]2[C@@H](O)/C=C/C(=O)O1`, the Potency is reported as “inactive”.
